Screening data (PubChem BioAssay)
The full list was thinned out, with hits kept by preference.
Chlamy TAG – increases triacylglycerol in Chlamydomonas reinhardtii. Chlamydomonas reinhardtii TAG, Nile Red fluorescence, 72 h. calls only at 10 µM (by protocol). actives 0.84% (n = 44,000). AID 1159537; call rule not given here;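 note: hits raise Nile Red signal meaning more stored TAG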
The depositor's hits bear a star; i = inactive; + = active, no number.

SMILES	Chlamy TAG
O=[N+]([O-])c1ccc(S(=O)(=O)Nc2ccc(S(=O)(=O)N3CCOCC3)cc2)cc1	i
O=C(NCc1ccncc1)C(=O)Nc1ccccc1Cl	i
COc1ccc(NC(=O)c2c(F)c(F)c(F)c(F)c2F)c(OC)c1	i
COCCCN1C(=O)C(O)=C(C(=O)c2ccc(C)o2)C1c1ccc([N+](=O)[O-])cc1 (stereo unspecified)	i
COc1ccccc1N1CCN(C2CCN(Cc3cccc(C)c3)CC2)CC1	+
CCOc1ccc(N(CC(=O)Nc2cccc([N+](=O)[O-])c2)S(=O)(=O)c2ccccc2)cc1	i
CC1CC(=O)C2=C(C1)OC(N)=C(C#N)C2c1ccc(Br)cc1 (stereo unspecified)	i
CC1(C)CC(NC(=O)Cc2ccccc2[N+](=O)[O-])CC(C)(C)N1	+
CN1CCC(N(C)Cc2cccc(Oc3ccccc3)c2)CC1	+
Cc1cccnc1NC(=O)Cc1ccc([N+](=O)[O-])cc1	i
O=C(Nc1ccc2c(c1)OCO2)c1ccc2c(c1)C(=O)N(C1CCCCC1)C2=O	i
NNc1nc(Nc2ccccc2)nc(N2CCCC2)n1	i
CC1CN(CC(O)COCc2ccc(Cl)cc2)CC(C)O1 (stereo unspecified)	i
O=[N+]([O-])c1ccccc1S(=O)(=O)N1CCN(CC2CC3C=CC2C3)CC1 (stereo unspecified)	i
CC1CCCCN1S(=O)(=O)c1ccc(NC(=O)c2ccc(Cl)cc2Cl)cc1 (stereo unspecified)	+
O=C(Nc1ccc(Cl)cc1)c1ccccc1Br	i
Cc1ccc(NC(=O)C2CC=CCC2C(=O)O)c(Br)c1 (stereo unspecified)	i
CC1CCC(N2CCN(c3ccccc3)CC2)C1 (stereo unspecified)	+
CCCC(=O)Nc1cccc(NC(=O)c2ccccc2I)c1	i
CCOC(=O)N1CCN(CC(O)COc2ccc(C(C)(C)C)cc2)CC1 (stereo unspecified)	i
Cc1ccc(OCC(O)CN(C)C)cc1 (stereo unspecified)	i
Cn1c(SCC(=O)NCc2ccccc2)nnc1-c1ccc(C(C)(C)C)cc1	+
O=C(Nc1ccccc1)C1CCN(S(=O)(=O)c2ccc(F)cc2)CC1	i
Cc1ccc(C(C)C)cc1OCCCN1CCNCC1	i
O=C(Nc1ccc(Cl)cc1F)c1c(F)c(F)c(F)c(F)c1F	+
SMILES	Chlamy TAG
O=C(c1ccc(Br)cc1)N1CCN(c2ccc([N+](=O)[O-])c(N3CCOCC3)c2)CC1	i
Cc1cccc(-c2noc(COc3ccc(Br)cc3)n2)c1	+
c1ccc(COc2ccc(OCCCCN3CCOCC3)cc2)cc1	i
Clc1ccc(OCCOCCN2CCOCC2)c(Br)c1	+
CC(=O)NS(=O)(=O)c1ccc(NC(=O)c2ccccc2[N+](=O)[O-])cc1	i
O=[N+]([O-])c1ccc(CN2CCN(C3CCCCC3)CC2)cc1	i
O=C(NCc1ccncc1)Nc1ccc([N+](=O)[O-])cc1	i
COc1ccc(Br)cc1C(=O)Nc1ccc(Cc2ccncc2)cc1	i
COc1ccc(CN2CCCCC2C)c(C)c1C (stereo unspecified)	i
CCOc1ccc(C(=O)NCCNC(=O)c2ccc(OCC)cc2)cc1	+
O=[N+]([O-])c1ccc(CN2CCN(c3ccccc3)CC2)o1	i
CCCc1noc(-c2ccccc2Cl)n1	i
COc1ccccc1OCCCOc1ccc([N+](=O)[O-])cc1	i
O=C(C1=C(O)C(=O)N(CCN2CCOCC2)C1c1cccnc1)c1ccco1 (stereo unspecified)	i
Fc1ccc(N2CCN(Cc3ccsc3)CC2)cc1	+
CCN(CC)CC#CC(C)(O)C(C)C (stereo unspecified)	i
COc1ccc(NC(=O)CCC2CCCCC2)c(OC)c1	i
Cc1cc(OCC(O)CN2CCN(c3ccccc3)CC2)ccc1C(C)C (stereo unspecified)	i
COc1cccc(OC)c1C(=O)Nc1ccc(F)c(Cl)c1	i
C/C(=C\c1ccccc1)CN(C)C1CCN(C)CC1	i
Cc1ccc(-c2nc3ncccc3o2)cc1NC(=O)c1ccc([N+](=O)[O-])cc1	i
COc1cc([N+](=O)[O-])ccc1NS(=O)(=O)c1ccc(NC(C)=O)cc1	i
O=C(Nc1cccnc1)c1ccc(S(=O)(=O)c2ccc(Cl)cc2)cc1	+
Oc1ccc(Br)cc1CN1CCN(C2CC3CCC2C3)CC1 (stereo unspecified)	i
COCCNC(=O)c1ccc(OC)c([N+](=O)[O-])c1	i
SMILES	Chlamy TAG
O=C(NCCc1cccc(Cl)c1)c1ccccc1Cl	i
C1=CC2CC1CC2CN1CCN(Cc2ccncc2)CC1 (stereo unspecified)	i
O=C(O)CCN1C(=O)C(=O)C(=C(O)c2ccc(Cl)cc2)C1c1ccc([N+](=O)[O-])cc1 (stereo unspecified)	i
OC1CCN(Cc2cc(Br)cs2)CC1	i
COCC(C)NC(=O)c1cccc(Br)c1 (stereo unspecified)	i
COc1cc(Br)cc(CN2CCN(c3cccc(C)c3C)CC2)c1O	i
COc1ccc(NC(=O)COc2ccc(Br)c(C)c2)cc1OC	i
C(=C\c1ccccc1)/CN1CCN(C2CCN(CCc3ccccc3)CC2)CC1	i
Cc1cc(C2(c3ccc(O)c(C)c3)C(=O)Nc3c(C)cc([N+](=O)[O-])cc32)ccc1O	i
O=C(Nc1ccc(I)cc1)c1c(O)c2ccccc2[nH]c1=O	i
COc1ccccc1C(NC(=O)C1CCCCC1)c1ccc2cccnc2c1O (stereo unspecified)	i
CC(C)c1ccccc1NC(=O)c1ccncc1	i
Cc1cc(NCc2ccccc2)nc(-c2ccccc2O)n1	i
Cc1ccc(Cl)cc1NC(=O)C1C2C=CC(O2)C1C(=O)O (stereo unspecified)	i
COc1ccc(CCc2nc(C)cc(CN(C)C)c2O)cc1OC	i
O=C(O)C1CC=CCC1C(=O)Nc1ccc(F)cc1F (stereo unspecified)	+
CCCCOc1ccc(CN2CCN(c3ccc([N+](=O)[O-])cc3)CC2)cc1	+
C=CCNC(=O)CN(c1ccccc1Cl)S(=O)(=O)c1ccc(C)cc1	i
Cc1ccc(S(=O)(=O)c2ccc(-c3ccc([N+](=O)[O-])cc3)cc2)cc1	+
N#Cc1c(N)nc2sc(C(=O)Nc3ccccc3)c(N)c2c1-c1cccs1	i
CCOc1ccc(C(=O)Nc2cc(-c3nc4ncccc4o3)ccc2Cl)cc1Br	i
CCCCC(CC)C(=O)Nc1ccc(N(C)C(C)=O)cc1 (stereo unspecified)	i
O=C(Nc1cccc(NC(=O)c2sc3ccccc3c2Cl)c1)c1cccs1	i
Cn1c(SCC(=O)N2CCN(c3nc4ccccc4s3)CC2)nnc1-c1ccccc1	i
O=C(CN(c1ccccc1)S(=O)(=O)c1ccccc1[N+](=O)[O-])N1CCc2ccccc2C1	i
SMILES	Chlamy TAG
Cc1ccc(OCCSc2nc(-c3ccccc3)cc(=O)[nH]2)cc1C	i
Clc1cccc(-c2nnc(-c3ccc4c(c3)OCO4)o2)c1	i
CCOc1ccc(C(=O)N(CC#N)CC#N)cc1	i
CCc1ccc(CN2CCC(C(=O)N(CC)Cc3ccccc3)CC2)cc1	+
CC(C)(C)C(=O)NCCC12CC3CC(CC(C3)C1)C2	i
c1ccc(CN2CCC(N3CCN(Cc4ccccn4)CC3)CC2)cc1	i
CCCN1CCC(N2CCN(S(=O)(=O)c3ccc(F)cc3)CC2)CC1	i
C=C(C)CSc1nc(C)c(CC(=O)O)c(=O)[nH]1	i
CCOc1ccc(N(C(C)C(N)=O)S(C)(=O)=O)cc1 (stereo unspecified)	i
COc1cc(C(=O)N2CCN(Cc3ccc(OC)c(OC)c3OC)CC2)cc(OC)c1OC	i
CCc1ccccc1N(CC(=O)Nc1ccc(F)cc1F)S(=O)(=O)c1ccccc1	i
Cc1c(Cl)ccc(S(=O)(=O)NCCN2CCOCC2)c1Cl	i
